Screening data deposited in PubChem by several laboratories.
Only some compounds are listed: those with a hit (about 2.2% of all), similar ones and a draw of the others.
SMARCA2 act: SMARCA2 function activation, primary screen; AID 652017; MG213 cells, MMTV-luciferase reporter, dexamethasone, overnight; hit rate 1% among 370,000; activation, % at 9.1 µM; in the data active = activation above about 7.8%
GAA850 FXN act: frataxin GAA850 promoter activation; HEK293 lucGAA850 FXN promoter luciferase reporter, 24 h; percent of 10 µM SAHA response; activation, % at 6 µM; hit rate 0.56% among 360,000; AID 540364;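 active = activation above the average of all compounds screened plus 3 SD, cutoff fixed separately per campaign, cut at about 7.5% in these data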
HIF activator: HIF pathway transcriptional activation; U2OS HRE-luciferase reporter, luminescence; normalized: DMSO 0%, desferrioxamine 100%; activation, % at 7.5 µM (by protocol); hit rate 0.32% among 300,000;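 active = mean activation of at least 10% of the iron chelator positive control signal, with at least half of replicates also reaching 10%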
GalR3 antag: human GalR3 antagonism. O60755. HEK293 GalR3-CNG cAMP membrane potential fluorescence; galR3 body fused to GalR1 C-terminus. inhibition, % at 3 µM. hit rate 0.44% among 360,000;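 active = inhibition above the screen-wide average plus 3 SD, cut at about 13% in these data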;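 also: forskolin and galanin both at EC90 stimulate the cells; cAMP rise reported by CNG channel membrane potential dye signal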
Target sequence (O60755 1-299 limits assumed): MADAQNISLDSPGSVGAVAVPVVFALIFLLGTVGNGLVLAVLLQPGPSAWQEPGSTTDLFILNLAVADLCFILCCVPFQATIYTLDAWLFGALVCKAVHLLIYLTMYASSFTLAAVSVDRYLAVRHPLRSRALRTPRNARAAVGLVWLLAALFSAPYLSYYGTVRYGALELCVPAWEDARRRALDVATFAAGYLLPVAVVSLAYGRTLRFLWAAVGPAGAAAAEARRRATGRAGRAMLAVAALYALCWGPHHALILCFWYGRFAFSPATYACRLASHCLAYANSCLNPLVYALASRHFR
Hsp70 act: Hsp70 transcriptional activation, primary screen. hit rate 0.04% among 200,000. activation, % at 10 µM. HeLa Hsp70 promoter luciferase reporter, luminescence; scaled: vehicle 0, proteasome-inhibitor control 100%;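 active = activation above the mean across all tested compounds plus 3 SD, cutoff set per campaign, cut at about 5.5% in these data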
SMARCA2 act conf: confirmation of SMARCA2 (BRM) function activators. shares compounds with SMARCA2 act. MG213 cells, MMTV-luciferase with dexamethasone, luminescence, overnight; MG213 cells expressing E1A, Rb sequestered; DMSO wells 0%, reference activator 100%. activation, % at 9.1 µM. hit rate 30% among 3,500. AID 652260;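 active = activation above its plate's cutoff, the mean activation of tested wells plus 3 SD, cut at about 7.9% in these data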
VP16 Luc act: GAL4-VP16 reporter activation counter-screen; shares compounds with SMARCA2 act; AID 686939; activation, % at 9.1 µM; hit rate 41% among 3,500; HEK293 GAL4-VP16 pG5luc reporter, luciferase luminescence; scaled: DMSO wells 0%, SAHA wells 100%;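 active = activation above the solvent-only control well mean plus 3 SD, averaged across control plates, cut at about 5.2% in these data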
Each line names hits and unclear results; the compound was inactive in the other large screens (follow-up assays come after a bar, where shown).

COCc1nnc(NC(=O)CCCCCN2C(=O)c3ccccc3C2=O)s1	none
COC(=O)[C@]12C[C@H](CC(=O)NCC34CC5CC(CC(C5)C3)C4)C(=O)N(Cc3ccco3)C1=C[C@H](C1CCCC1)O[C@@H]2C	none (no result: GAA850 FXN act, HIF activator, GalR3 antag, Hsp70 act)
COc1ccc(N/C(C)=C/C(=S)Nc2ccccc2)cc1	SMARCA2 act 12 | SMARCA2 act conf inactive | VP16 Luc act inactive
CC(C)NC(=O)C1(C#N)C=C1c1ccccc1 (stereo not given)	SMARCA2 act 9.4 (no result: GAA850 FXN act, HIF activator, Hsp70 act) | SMARCA2 act conf inactive | VP16 Luc act inactive
COc1ccc(C(=O)CN2Cc3ccccc3C2=N)cc1	SMARCA2 act 12 (no result: Hsp70 act) | SMARCA2 act conf 8.3 | VP16 Luc act 6.1
Nc1ccc2c(c1)C(=O)c1cc(N)c(Cl)cc1-2	SMARCA2 act 11 (no result: HIF activator, Hsp70 act) | SMARCA2 act conf 11 | VP16 Luc act inactive
COC(=O)[C@H]1C[C@@]2(N3CCCCC3)c3ccccc3N(S(=O)(=O)c3ccccc3)[C@H]2N1	none (no result: GAA850 FXN act, HIF activator, GalR3 antag, Hsp70 act)
CC(=O)NC(c1ccco1)c1cc(F)c2cccnc2c1O (stereo not given)	none (no result: HIF activator, Hsp70 act)
Cc1nn(-c2ccccc2)c2sc(C(=O)N3CCN(C(c4ccccc4)c4ccc(Cl)cc4)CC3)cc12 (stereo not given)	none (no result: GAA850 FXN act, HIF activator, GalR3 antag, Hsp70 act)
C=CCN(CC#CC(=C)C)Cc1ccc(OC)cc1OC	none (no result: GAA850 FXN act, HIF activator, GalR3 antag, Hsp70 act)
c1ccc(COCCc2cn(Cc3ccccc3)c3ccccc23)cc1	none (no result: GAA850 FXN act, HIF activator, Hsp70 act)
CC1(c2ccncc2)Nc2ccccc2-c2nc3ccccc3n21 (stereo not given)	SMARCA2 act 9.1 | SMARCA2 act conf inactive | VP16 Luc act inactive
COc1c(O)cc2oc(-c3ccc(O)cc3)cc(=O)c2c1O	none (no result: Hsp70 act)
O=C(CSc1ccccc1F)Nc1ccc2c(c1)OCO2	SMARCA2 act 11 (no result: HIF activator, Hsp70 act) | SMARCA2 act conf inactive | VP16 Luc act 5.7
CCCCN1CCN(C2=NC(=O)N(c3ccc(Br)cc3)C(=O)C2)CC1	none (no result: GAA850 FXN act, HIF activator, GalR3 antag, Hsp70 act)
COc1cccc(C(=O)Nc2ccc(NC(=O)C3CC3)cn2)c1	SMARCA2 act 8.4 | SMARCA2 act conf inactive | VP16 Luc act 8.2
Clc1nccnc1N/N=C/c1ccc(Br)cc1	none (no result: Hsp70 act)
Oc1ccc2c(c1)oc1cc(O)ccc12	none
Cc1ccc2nc3c(cc(C(=O)NCC4CCCO4)c(=N)n3C3CCCC3)c(=O)n2c1 (stereo not given)	SMARCA2 act 8.8 (no result: Hsp70 act) | SMARCA2 act conf inactive | VP16 Luc act inactive
Cc1onc(-c2ccccc2)c1-c1nc2cc(Cl)ccc2c(=O)o1	none (no result: Hsp70 act)
N#CC1=C(N)Oc2n[nH]c(-c3cccnc3)c2C1c1ccc([N+](=O)[O-])o1 (stereo not given)	SMARCA2 act 10 | SMARCA2 act conf inactive | VP16 Luc act inactive
CNC[C@@H]1Oc2ccc(NC(=O)Nc3ccccc3)cc2C(=O)N([C@@H](C)CO)C[C@H]1C	none (no result: HIF activator, Hsp70 act)
CSc1nc(N)nc(SCC(=O)C(C)(C)C)c1C#N	none
O=C(NNC(=O)c1ccccc1Cl)c1ccncc1	SMARCA2 act 8.7 | SMARCA2 act conf inactive | VP16 Luc act inactive
Cc1cc(C(=O)O[C@H]2CCC[C@@]3(C(=O)N(Cc4ccccc4)c4ccccc43)[C@H]2NC(=O)CCc2ccccc2)no1	none (no result: GAA850 FXN act, HIF activator, GalR3 antag, Hsp70 act)
O=C(Nc1ccc2[nH]ncc2c1)c1cccc(F)c1	none (no result: Hsp70 act)
COc1cc(CN2CCC(CO)(Cc3cccc(C(F)(F)F)c3)CC2)ccc1F	none (no result: Hsp70 act)
C=CCN1C(=O)[C@H](CC(=O)N2CCN(C(=O)c3ccco3)CC2)[C@@]2(C(=O)OCC)CCCC=C12	none (no result: GAA850 FXN act, HIF activator, GalR3 antag, Hsp70 act)
Cc1nn2c(-c3ccccc3)nnc2c2ccccc12	none (no result: HIF activator)
Cc1[nH]c(=O)[nH]c(=O)c1CCSSCCc1c(C)[nH]c(=O)[nH]c1=O	none (no result: GAA850 FXN act, HIF activator, Hsp70 act)
CCOC(=O)[C@]12CCCCC/C=C\1N(Cc1ccc(OC)cc1)C(=O)[C@H]2CC(=O)NCCCCc1ccccc1	none (no result: GAA850 FXN act, HIF activator, GalR3 antag, Hsp70 act)
CC(C)c1ccc(/C=N/NC(=O)CC(=O)NC2CCCCC2)cc1	SMARCA2 act 8.4 | SMARCA2 act conf inactive | VP16 Luc act inactive
COCc1[nH]nc2c1C(c1ccc(C)cc1)N(Cc1ccccc1)C2=O (stereo not given)	none (no result: GAA850 FXN act, HIF activator, Hsp70 act)
O=C(O)CCn1c2ccccc2c2nc3ccccc3nc21	none (no result: Hsp70 act)
Cc1ccc(NC(=O)c2cc([N+](=O)[O-])ccc2N2CCOCC2)cc1C	SMARCA2 act 8.1 (no result: Hsp70 act) | SMARCA2 act conf inactive | VP16 Luc act inactive
Cc1ccc(NC(=O)Cc2noc3ccccc23)nc1	SMARCA2 act 9.3 | SMARCA2 act conf inactive | VP16 Luc act inactive
CCCc1cc(=O)oc2c(CN(CC)CC)c(O)c(Cl)cc12	SMARCA2 act 9.4 (no result: Hsp70 act) | SMARCA2 act conf inactive | VP16 Luc act inactive
CCc1nc2ccc(C(=O)Nc3ccc(OC)c(OC)c3)cn2c1N(CC)Cc1ccc(OC)c(OC)c1	none (no result: HIF activator, Hsp70 act)
Cc1ccc2cc(NC(=O)c3ccccc3)ccc2n1	SMARCA2 act 9.2 (no result: Hsp70 act) | SMARCA2 act conf inactive | VP16 Luc act 13
CN1OC[C@@H]2CN(C(=S)NCCc3ccccc3)[C@H](c3ccc(-n4ccnc4)cc3)C[C@@H]21	SMARCA2 act 8.4 (no result: GAA850 FXN act, HIF activator, Hsp70 act) | SMARCA2 act conf inactive | VP16 Luc act inactive
COc1cc(C=NNc2ccccc2)ccc1OC(=O)c1ccccc1	none (no result: HIF activator, Hsp70 act)
CC1(C(=O)NS(=O)(=O)Cc2ccccc2)CCN1C(=O)Cc1ccc(-c2ccccc2)cc1 (stereo not given)	SMARCA2 act 8.3 (no result: HIF activator, Hsp70 act) | SMARCA2 act conf inactive | VP16 Luc act inactive
CC(C)c1ccc(C2N3CC4([N+](=O)[O-])CN2CC([N+](=O)[O-])(C3)C4(C)C)cc1 (stereo not given)	SMARCA2 act 13 | SMARCA2 act conf inactive | VP16 Luc act inactive
Cc1ccc(/C=C/C(=O)N2CCN(S(=O)(=O)c3c(C)c(C)cc(C)c3C)CC2)o1	none
O=C1NC(=O)C2(C=C(c3ccccc3)C(O)(c3ccccc3)C2)N1 (stereo not given)	SMARCA2 act 8.2 (no result: HIF activator, Hsp70 act) | SMARCA2 act conf inactive | VP16 Luc act inactive
O=C(CCc1nnc(CCCc2ccccc2)o1)NCCCC1CCCC1	SMARCA2 act 9.7 | SMARCA2 act conf inactive | VP16 Luc act 6.5
COc1ccccc1N1CCN(S(=O)(=O)CCNC(=O)C2CC(=O)N(c3ccccc3)C2)CC1 (stereo not given)	none (no result: Hsp70 act)
O=c1cc(-c2ccccc2)nc2cc(-c3ccco3)[nH]n12	none (no result: Hsp70 act)
COC(=O)c1ccc(CC(=O)c2nc3ccccc3s2)cc1	SMARCA2 act 10 (no result: HIF activator) | SMARCA2 act conf 8.8 | VP16 Luc act 6.9
COc1cc(S(=O)(=O)N2CCOCC2)cc(C(=O)c2nccn2C)c1OC	SMARCA2 act 9.3 | SMARCA2 act conf inactive | VP16 Luc act inactive
COc1ccc(C=Nn2c(-c3ccc(F)cc3)n[nH]c2=S)cc1OCc1ccccc1	none (no result: GAA850 FXN act, HIF activator, GalR3 antag, Hsp70 act)
